# Test results from PubChem BioAssay AID618 (Sanford-Burnham Center for Chemical Genomics, 2007).
# The whole screen tested about 87,000 compounds, of which about 540 (0.62%) were called active. This is one part of a sample in which actives are shown more often than they occur. No rule for the calls is given here. Results with a measured potency or affinity are listed apart.
# Test: MT1-MMP gene expression reporter suppression – cell-based, luciferase reporter, luminescence (AID 618);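 also: actives suppress MT1-MMP promoter-driven transcription so potencies describe inhibitors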
# Conditions: MT1-MMP promoter luciferase reporter cells
row,SMILES,outcome
1,O=C(Nc1cccc(-c2cnc3ccccc3n2)c1)c1ccco1,inactive
2,COc1ccc(C(=O)Nc2ccccn2)cc1,inactive
3,O=c1/c(=C\c2cccn2-c2ccccc2)sc2nc3ccccc3n12,inactive
4,Cc1cnc(C(=O)Nc2ccc(N3CCOCC3)cc2)cn1,inactive
5,CCOC(=O)N1CCC(NC(=O)c2ccc3c(c2)sc2nc(-c4cccc(OC)c4)cn23)CC1,inactive
6,O=C(NCc1ccncc1)Nc1ccc(Cl)cc1Cl,inactive
7,c1ccc(Cn2c(Nn3cnnc3)nc3ccccc32)cc1,inactive
8,CCOc1ccc(-c2nnc(-c3cccs3)o2)cc1,inactive
9,CC(=O)c1c(C)nn(C(=O)N2CCOCC2)c1C,inactive
10,Cc1ccc(Cn2c(-n3nc(C)cc3C)nc3c2c(=O)[nH]c(=O)n3C)cc1,inactive
11,O=C(CCl)Nc1cccc(-c2cnc3ccccc3n2)c1,active
12,Cc1cccc(NC(=O)CN2C(=O)COc3ccc(Cl)cc32)c1,inactive
13,c1ccc(-c2cn3c(n2)CCC3)cc1,inactive
14,O=C1CS/C(=C/C(=O)c2ccccc2)N1,inactive
15,CCOC(=O)c1c(C)c(C(=O)NC2CCCCC2)c(C)n1CC,inactive
16,CCN(CC)c1ccc2c(c1)OC(N)=C(C#N)C2c1cccnc1 (stereo not given),active
17,CCCOc1ccc2nc(NC(=O)OC)[nH]c2c1,inactive
18,Brc1ccc(-c2nc(N/N=C/c3cccnc3)c3ccccc3n2)cc1,inactive
19,CCOc1ccccc1C(=O)Nc1nnc(CC)s1,inactive
20,Cc1cc(NC(=O)c2ccccc2F)n(-c2nc3ccccc3[nH]2)n1,inactive
21,CCC(=O)N1CCNC(=O)C1CC(=O)Nc1ccc(C)c(Cl)c1 (stereo not given),inactive
22,COCCn1c(SCc2cnc(-c3ccccc3)s2)nnc1-c1ccncc1,inactive
23,COC(=O)c1cccc(NC(=O)c2cnoc2C)c1,inactive
24,CC(=O)N(/N=C1\Sc2ccccc2C1=O)c1ccccc1C,inactive

row,SMILES,outcome
1,CCN(CC)C(=O)CSc1nnc(-c2ccccn2)n1-c1ccc(C)c(C)c1,inactive
2,Cc1ccc(-c2nnc(-c3ccccc3)o2)cc1,inactive
3,COc1cc(/C=N/NC(=O)CCc2c(C)n[nH]c2C)ccc1O,inactive
4,CC(C)N=Cc1c(O)[nH]c2ccccc12,inactive
5,Cn1cccc1C(=O)OCc1csc(-c2ccccc2)n1,inactive
6,Cn1cnnc1SCC(=O)Nc1ccccc1,inactive
7,O=C(c1ccco1)N1CCN=C1SCc1ccc(F)cc1,inactive
8,Cc1ccc(NC(=O)c2cc(C)on2)cc1,inactive
9,Cc1ccc(-c2nnc(-c3ccc(Br)cc3)o2)o1,inactive
10,CCOC(=O)c1c(NC(=O)Cc2cccs2)sc2c1CCCC2,inactive
11,CCN(CCNC(=O)CC1Oc2ccccc2NC1=O)c1ccccc1 (stereo not given),inactive
12,COCCn1c(SCC(=O)N2CCC(C)CC2)nc2ccccc2c1=O,inactive
13,O=C1c2ccccc2C(=O)C1c1ccc2ccccc2n1,active
14,Cc1ccccc1NS(=O)(=O)c1ccc(N2CCCC2=O)cc1,inactive
15,Cc1cccc2cc(CN(Cc3cccs3)C3(c4nnnn4C4CCCC4)CCCC3)c(=O)[nH]c12,inactive
16,CCOC(=O)c1[nH]c2c(c1C)C(=O)CC(c1ccc(F)cc1)C2 (stereo not given),active
17,c1ccc2nc3c(nc2c1)sc1nc2ccccc2n13,inactive
18,O=C(CCCOc1ccc(Cl)cc1)N1CCCCCC1,inactive
19,CCOc1ccccc1NC(=O)C1CCCN(C(=O)NCc2ccccc2)C1 (stereo not given),inactive
20,Oc1ccc(/C=C/c2cc(O)cc(O)c2)cc1,active
21,Cc1onc(-c2c(F)cccc2Cl)c1C(=O)OCn1nnc2ccccc2c1=O,inactive
22,CCCCCCc1ccc(-c2ncc(N)cn2)cc1,active
23,CCCC(=O)Nc1c(-c2cccs2)c(=O)c2ccccc2n1CC,inactive
24,COc1ccc(OC)c(C2c3c(oc4ccccc4c3=O)C(=O)N2CCCN(C)C)c1 (stereo not given),inactive

row,SMILES,outcome
1,COC(=O)Cc1ccc(NC(=O)c2ccc(C)c(C)c2)cc1,inactive
2,CN(C)c1ccc(/C=c2\sc3n(c2=O)CCCN=3)cc1,active
3,CC(=O)c1ccc(Oc2cc(C)nc(NCc3ccccc3)n2)cc1,inactive
4,O=C(COc1ccc(Cl)cc1)NCc1nnc(SCC(=O)NCc2ccc3c(c2)OCO3)o1,inactive
5,CCC(=O)Nc1cc2c(cc1C(C)=O)OCCO2,inactive
6,COc1cccc(-n2nnc3c(=O)n(Cc4c(F)cccc4Cl)cnc32)c1,inactive
7,COc1ccc(C(=O)Nn2cnnc2)c(OC)c1,inactive
8,O=C(N1CCOCC1)n1nnc2ccccc21,inactive
9,O=C(Cc1ccc(Br)cc1)OCC(=O)c1ccc2c(c1)OCCO2,inactive
10,c1ccc(Cn2nnc3c(N4CCOCC4)ncnc32)cc1,inactive
11,Cc1onc(-c2ccccc2Cl)c1-c1nc(-c2ccccn2)no1,inactive
12,CN(C)c1ccc(-c2noc(-c3ccccc3O)n2)cc1,active
13,Clc1ccc(OCc2nc(-c3ccccn3)no2)c(Br)c1,inactive
14,COc1cccc(CN2C(=O)c3ccccc3C2C(=O)NCC2CCCO2)c1 (stereo not given),inactive
15,Cc1ccc2[nH]c(=O)c(-c3noc(C(C)C)n3)cc2c1,inactive
16,CC1=CC(C)(C)Nc2ccc(OC(=O)CN3C(=O)C4CCCCC4C3=O)cc21 (stereo not given),inactive
17,CC(C)n1nnnc1C(c1ccc(F)cc1)N1CCN(C2CCCC2)CC1 (stereo not given),inactive
18,CN(C)c1ccc(N/C=C/C(=O)C(C)(C)C)cc1,inactive
19,COc1ccc(CCn2c(-n3nc(C)cc3C)nc3c2c(=O)[nH]c(=O)n3C)cc1,active
20,CCOc1ccc(Nc2cc(C)nc(-n3nc(C)cc3C)n2)cc1,inactive
21,c1nc(N2CCOCC2)c2[nH]cnc2n1,inactive
22,CC(=O)c1c(C)[nH]c(C(=O)Nc2cc(C)cc(C)c2)c1C,inactive
23,O=C(Nc1ccc2c(c1)OCO2)c1cncc(Br)c1,inactive
24,COc1ccc2c(CC(=O)OCC(=O)c3ccc(F)cc3)coc2c1,inactive

row,SMILES,outcome
1,Cc1cc(NC(=O)CSc2nc(C(C)C)nc3sc4c(c23)CCCC4)no1,inactive
2,CCOC(=O)c1c(C)[nH]c(C(=O)Nc2ccc3c(c2)OCO3)c1C,inactive
3,O=C(Nc1ccc(NC(=O)c2ccco2)nc1)c1cccnc1,inactive
4,CCN1CCN(/C=N/c2nc(C)cs2)CC1,inactive
5,O=C(c1cccs1)N(Cc1ccco1)c1nc(-c2ccc(F)cc2)cs1,inactive
6,Cc1ccc(CNCc2cc3c(C(C)(C)C)nn(-c4ccccc4)c3[nH]c2=O)cc1,inactive
7,COC(=O)[C@@H]1C[C@@H]2CC[C@@H](O)C[C@@H]2N1Cc1ccc(-c2ccccc2)cc1,inactive
8,COc1ccc(CCNC(=O)C2CCN(S(C)(=O)=O)CC2)cc1OC,inactive
9,CCC(C)NCC(=O)Nc1ccc(-c2nc3cc(NC(=O)CNC(C)CC)ccc3o2)cc1 (stereo not given),inactive
10,COc1ccccc1NC(=O)CSc1nnc(-c2ccccc2)o1,inactive
11,CCc1ccc(-c2ccc(C(=O)O)cc2)nc1,inactive
12,CCOC(=O)C1CCN(Cc2ccc(F)cc2F)CC1,inactive
13,CN=c1scc(C)n1/N=C/c1ccc(O)c(O)c1O,inactive
14,CCN(CC)C(=O)N1CCn2c(nc3ccccc32)C1,inactive
15,COc1cccc(C(=O)Nc2ccc(NC(=O)C(C)(C)C)cn2)c1,active
16,Cc1cc(=O)n2nc(N3CCC(C(=O)NCc4cccnc4)CC3)sc2n1,inactive
17,CCN(CC)c1ccc2cc(-c3nc4ccccc4n3C)c(=O)oc2c1,inactive
18,CC(C)(C)NC(=O)Nc1ccc2nccnc2c1,inactive
19,CCOC(=O)c1cnc(-c2cccc(OC)c2)[nH]c1=O,inactive
20,Cc1ccc(C2CC(c3ccco3)n3ncnc3N2)cc1 (stereo not given),inactive
21,c1coc(CN2CN=C(Nc3nc4ccccc4s3)NC2)c1,inactive
22,O=C1CC(c2c[nH]c3ccccc23)C(=O)N1 (stereo not given),inactive
23,CN1Cc2cc(C(=O)c3ccccc3O)cnc2NC1=O,inactive
24,COc1cc(C(=O)N2CCN(C(=O)Cc3ccccc3)CC2)cc(OC)c1OC,inactive

row,SMILES,outcome
1,COc1ccccc1CC(=O)N1CCN(c2cccc(C(F)(F)F)c2)CC1,inactive
2,CCOc1ccc(OCc2ccc(C(=O)NCc3cccnc3)o2)cc1,inactive
3,O=C(CCc1ccccc1)c1ccc2c(c1)OCCCO2,inactive
4,CCOC(=O)c1c(NC(=O)CN(CC)CC)sc2c1CCC2,inactive
5,COc1ccc(OC)c(C2=Nn3c(nnc3-c3cc(OC)c(OC)c(OC)c3)SC2)c1,inactive
6,Cc1ccc(-c2csc3ncnc(NCCN4CCOCC4)c23)cc1,inactive
7,CC1=CC(C)(C)Nc2ccc(OC(=O)c3cccnc3)cc21,inactive
8,CCOC(=O)c1[nH]c(C)c(C(=O)Nc2ccccc2F)c1C,inactive
9,COc1oc(-c2ccc(Cl)cc2)nc1C(F)(F)F,inactive
10,CCN1/C(=C/c2ccc3ccccc3[n+]2CC)C=Cc2ccccc21,active
11,c1ccc2[nH]c(-c3ccnc4ccccc34)nc2c1,inactive
12,CC(C)(C)C(=O)NC1CCN(S(C)(=O)=O)CC1,inactive
13,O=C(c1cc(-c2ccc(Cl)cc2Cl)on1)N1CCOCC1,active
14,COCc1nnc(NS(=O)(=O)c2c(C)cc(C)cc2C)s1,inactive
15,OCCN1CCN(CCCN2c3ccccc3Sc3ccc(Cl)cc32)CC1,inactive
16,CSCCOC(=O)c1[nH]c2c(c1C)C(=O)CC(c1ccco1)C2 (stereo not given),active
17,NC(=O)c1cc(Cl)cn(-c2ccccc2)c1=O,inactive
18,CCOC(=O)/C(=C\c1cccnc1)C(=O)c1cc(C(C)=O)c(Nc2ccccc2)s1,active
19,CCc1ccc2c(c1)C(C)=CC(C)(C)N2,inactive
20,NC(=O)CSc1nnc2sc3ccccc3n12,inactive
21,CC(/C=C/c1ccc(O)cc1)=N/O,inactive
22,c1ccc(-c2cn3c4c(sc3n2)CCCC4)cc1,active
23,CC1=CCC(C(=O)O)C(C(=O)Nc2nc3ccc(S(C)(=O)=O)cc3s2)C1 (stereo not given),inactive
24,CN(C)c1ccc2c(c1)OC(N)=C(C#N)C2c1cccc(F)c1 (stereo not given),active
